# Active and inactive are the calls of the source.
# Assays:
# [1] = system: Plasmodium falciparum Sir2 (PF13_0152, Sir2A); test: pfSir2 binders on small-molecule microarrays, primary screen, biochemical, small-molecule microarray, 635 nm fluorescence (AID 1098); conditions: small-molecule microarray binding, fluorescence 635 nm; higher = more signal;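 also: score merges spot fluorescence intensity with its signal-to-noise ratio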
# [2] = small-molecule microarray binders of probe aDKK1, primary screen, biochemical, biotinylated probe, 635/667 nm fluorescence (AID 1099); conditions: higher = more signal;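 also: score merges 667nm spot fluorescence with signal to noise across triplicate slides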
# [3] = small-molecule microarray binders of probe aCHRDL2, primary screen, biochemical, biotinylated probe, 635/667 nm fluorescence (AID 1100); conditions: higher = more signal
# [4] = splicing luciferase reporter signal modulators, primary screen, spliceosome inhibition project, cell-based, HEK293, splice +/- reporter (AID 1101); conditions: luminescence, 24 h, higher = more signal, called active from +8 up or from −8 down;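 also: HEK293 cells carrying a splicing-competent luciferase reporter gene; test concentration not given here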
# [5] = target: Fibroblast growth factor 10 (Homo sapiens) (UniProt O15520); test: FGF10 binders on small-molecule microarrays, primary screen, biochemical, small-molecule microarray, 635 nm fluorescence (AID 1102); conditions: FGF10 binding, fluorescence 635 nm, higher = more signal
# [6] = system: glycogen synthase kinase-3 (GSK3A per assay name; protocol says GSK3B); test: GSK3 binders on small-molecule microarrays, primary screen, biochemical, small-molecule microarray, 635 nm fluorescence, GSK3A (AID 1103); conditions: small-molecule microarray binding, fluorescence 635 nm; higher = more signal; also: the record names both GSK3A and GSK3B
# [7] = target: Epidermal growth factor receptor (Homo sapiens) (UniProt P00533); test: EGFR binders on small-molecule microarrays, primary screen, biochemical, small-molecule microarray, 635 nm fluorescence (AID 1104); conditions: EGFR binding, higher = more signal;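 also: score merges 667 nm emission intensity with spot signal to noise over triplicate slides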
# [8] = target: Follistatin-related protein 3 (Homo sapiens) (UniProt O95633); test: FSTL3 binders on small-molecule microarrays, primary screen, biochemical, small-molecule microarray, 635 nm fluorescence (AID 1105); conditions: FSTL3 binding, higher = more signal;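 also: score merges emission near 667 nm and signal to noise per printed spot across three slides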
# [9] = target: Dickkopf-related protein 1 (Homo sapiens) (UniProt O94907); test: DKK1 binders on small-molecule microarrays, primary screen, biochemical, small-molecule microarray, 635 nm fluorescence scan (AID 1106); conditions: DKK1 binding, higher = more signal;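 also: score merges emission near 667 nm with signal to noise over three replicate slides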
# [10] = system: Inhibin beta A chain (activin A); test: INHBA (activin A) binders on microarrays, primary screen, biochemical, small-molecule microarray, 635 nm fluorescence scan (AID 1107); conditions: small-molecule microarray binding, higher = more signal;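 also: mouse activin A protein probed at 4.33 µg/mL on printed slides; score merges bound-protein fluorescence near 667 nm with spot signal-to-noise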
# [11] = system: Human papillomavirus type 1a protein E7 (residues 44-93); test: HPV1a E7 fragment binders on microarrays, primary screen, biochemical, small-molecule microarray, residues 44-93, 635 nm fluorescence (AID 1108); conditions: small-molecule microarray binding, fluorescence 635 nm; higher = more signal;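 also: E7 fragment applied at 1 µg/mL in TBST for 1 h at 4 C; score combines spot fluorescence with its signal to noise ratio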
# [12] = modulators of HCV replicon luciferase signal, primary screen, HCV replication inhibitor project, Huh7 cells, luciferase reporter (AID 1109); conditions: 48 h, higher = more signal;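 also: huh7 hepatoma cells harbouring a luciferase neomycin HCV replicon reporter; luciferase luminescence as measure of HCV replicon replication; test concentration not given here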
# [13] = target: Left-right determination factor 2 (Homo sapiens) (UniProt O00292); test: LEFTY2 binders on small-molecule microarrays, primary screen, biochemical, small-molecule microarray, 635 nm fluorescence scan (AID 1110); conditions: LEFTY2 binding, higher = more signal
# [14] = target: Calmodulin-1 (Homo sapiens) (UniProt P0DP23); test: CALM1 binders on microarrays, EGTA buffer, profiling panel, biochemical, small-molecule microarray, Cy5-labelled CALM1 (AID 1111); conditions: Cy5-CALM1 binding fluorescence, higher = more signal;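 also: labelled calmodulin applied in Tris saline Tween buffer holding calcium plus EGTA and DTT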
# [15] = target: Calmodulin-1 (Homo sapiens) (UniProt P0DP23); test: calcium-bound CALM1 binders on microarrays, profiling panel, artefact control for SMM control-protein annotation, biochemical, small-molecule microarray, Cy5-labelled CALM1, plus calcium (AID 1112); conditions: Cy5-CALM1 binding fluorescence, higher = more signal;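 also: score merges spot fluorescence with signal to noise from triplicate slides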
# [16] = small-molecule microarray binders of probe aWnt5a, primary screen, biochemical, biotinylated probe, 635/667 nm fluorescence (AID 1113); conditions: higher = more signal;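 also: score merges 667 nm fluorescence intensity with signal-to-noise per printed feature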
# [17] = small-molecule microarray binders of probe aShh, primary screen, biochemical, biotinylated probe, 635/667 nm fluorescence (AID 1114); conditions: higher = more signal;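 also: probe is biotin-labelled aShh protein from a stem cell growth factor screen; measures binding of labelled protein to compounds printed on the slide; score merges feature fluorescence at 667 nm with signal-to-noise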
# [18] = small-molecule microarray binders of probe aNog, primary screen, biochemical, biotinylated probe, 635/667 nm fluorescence (AID 1115); conditions: higher = more signal;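 also: probe is biotinylated aNog protein used at 0.15 µg/mL for 1 h at 4 C; z-score combines 667 nm fluorescence of each spot with its signal to noise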
# [19] = target: Torsin-1A-interacting protein 1 (Homo sapiens) (UniProt Q5JTV8); test: LAP1 binders from COS7 cell lysate, primary screen, small-molecule microarray, 635/667 nm fluorescence (AID 1116); conditions: COS7-hLAP1 lysate binding, 635 nm fluorescence, higher = more signal
# [20] = target: Alpha-bungarotoxin (Bungarus multicinctus) (UniProt P60615); test: alpha-bungarotoxin binders on microarray, profiling panel, artefact control for SMM control protein annotation, biochemical, small-molecule microarray, Alexa647 label, 635/667 nm fluorescence (AID 1117); conditions: alpha-BTX-A647 binding fluorescence, higher = more signal
# Sequence of Alpha-bungarotoxin (Bungarus multicinctus) (P60615 whole entry, looked up): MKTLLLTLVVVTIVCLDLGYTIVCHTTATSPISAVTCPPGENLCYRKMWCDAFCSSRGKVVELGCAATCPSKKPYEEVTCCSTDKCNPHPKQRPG
# Sequence of Torsin-1A-interacting protein 1 (Homo sapiens) (Q5JTV8 whole entry, looked up): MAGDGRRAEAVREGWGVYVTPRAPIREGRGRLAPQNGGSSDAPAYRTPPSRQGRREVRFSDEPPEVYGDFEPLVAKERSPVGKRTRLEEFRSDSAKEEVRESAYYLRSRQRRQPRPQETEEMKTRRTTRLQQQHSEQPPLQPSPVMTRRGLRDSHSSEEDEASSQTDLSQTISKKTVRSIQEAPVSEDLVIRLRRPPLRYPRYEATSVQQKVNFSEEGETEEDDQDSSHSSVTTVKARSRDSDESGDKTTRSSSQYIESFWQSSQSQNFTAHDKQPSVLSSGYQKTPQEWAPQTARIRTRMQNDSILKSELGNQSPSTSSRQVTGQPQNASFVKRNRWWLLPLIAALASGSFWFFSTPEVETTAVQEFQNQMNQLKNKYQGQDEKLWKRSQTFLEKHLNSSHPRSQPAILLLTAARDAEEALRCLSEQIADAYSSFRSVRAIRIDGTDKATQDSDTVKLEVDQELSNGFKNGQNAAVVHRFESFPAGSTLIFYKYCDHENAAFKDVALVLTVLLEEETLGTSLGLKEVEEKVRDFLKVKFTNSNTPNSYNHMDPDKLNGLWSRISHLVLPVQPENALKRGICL
# Sequence of Follistatin-related protein 3 (Homo sapiens) (O95633 whole entry, looked up): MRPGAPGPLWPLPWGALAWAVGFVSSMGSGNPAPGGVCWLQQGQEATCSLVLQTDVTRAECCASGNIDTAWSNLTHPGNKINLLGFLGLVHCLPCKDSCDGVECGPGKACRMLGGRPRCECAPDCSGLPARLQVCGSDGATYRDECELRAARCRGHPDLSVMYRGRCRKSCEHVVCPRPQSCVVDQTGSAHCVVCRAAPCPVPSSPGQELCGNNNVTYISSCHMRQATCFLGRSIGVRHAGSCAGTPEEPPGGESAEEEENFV
# Sequence of Left-right determination factor 2 (Homo sapiens) (O00292 whole entry, looked up): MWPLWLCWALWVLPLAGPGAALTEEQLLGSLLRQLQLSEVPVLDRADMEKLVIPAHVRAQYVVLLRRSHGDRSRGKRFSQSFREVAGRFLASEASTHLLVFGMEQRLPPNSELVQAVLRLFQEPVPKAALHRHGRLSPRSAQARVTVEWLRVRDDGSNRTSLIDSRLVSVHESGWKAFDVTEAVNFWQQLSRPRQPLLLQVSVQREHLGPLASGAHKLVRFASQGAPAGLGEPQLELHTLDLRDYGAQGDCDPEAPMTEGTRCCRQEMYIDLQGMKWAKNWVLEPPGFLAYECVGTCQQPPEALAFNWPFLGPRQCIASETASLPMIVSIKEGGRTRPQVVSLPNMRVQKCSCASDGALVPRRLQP
# Sequence of Epidermal growth factor receptor (Homo sapiens) (P00533 whole entry, looked up): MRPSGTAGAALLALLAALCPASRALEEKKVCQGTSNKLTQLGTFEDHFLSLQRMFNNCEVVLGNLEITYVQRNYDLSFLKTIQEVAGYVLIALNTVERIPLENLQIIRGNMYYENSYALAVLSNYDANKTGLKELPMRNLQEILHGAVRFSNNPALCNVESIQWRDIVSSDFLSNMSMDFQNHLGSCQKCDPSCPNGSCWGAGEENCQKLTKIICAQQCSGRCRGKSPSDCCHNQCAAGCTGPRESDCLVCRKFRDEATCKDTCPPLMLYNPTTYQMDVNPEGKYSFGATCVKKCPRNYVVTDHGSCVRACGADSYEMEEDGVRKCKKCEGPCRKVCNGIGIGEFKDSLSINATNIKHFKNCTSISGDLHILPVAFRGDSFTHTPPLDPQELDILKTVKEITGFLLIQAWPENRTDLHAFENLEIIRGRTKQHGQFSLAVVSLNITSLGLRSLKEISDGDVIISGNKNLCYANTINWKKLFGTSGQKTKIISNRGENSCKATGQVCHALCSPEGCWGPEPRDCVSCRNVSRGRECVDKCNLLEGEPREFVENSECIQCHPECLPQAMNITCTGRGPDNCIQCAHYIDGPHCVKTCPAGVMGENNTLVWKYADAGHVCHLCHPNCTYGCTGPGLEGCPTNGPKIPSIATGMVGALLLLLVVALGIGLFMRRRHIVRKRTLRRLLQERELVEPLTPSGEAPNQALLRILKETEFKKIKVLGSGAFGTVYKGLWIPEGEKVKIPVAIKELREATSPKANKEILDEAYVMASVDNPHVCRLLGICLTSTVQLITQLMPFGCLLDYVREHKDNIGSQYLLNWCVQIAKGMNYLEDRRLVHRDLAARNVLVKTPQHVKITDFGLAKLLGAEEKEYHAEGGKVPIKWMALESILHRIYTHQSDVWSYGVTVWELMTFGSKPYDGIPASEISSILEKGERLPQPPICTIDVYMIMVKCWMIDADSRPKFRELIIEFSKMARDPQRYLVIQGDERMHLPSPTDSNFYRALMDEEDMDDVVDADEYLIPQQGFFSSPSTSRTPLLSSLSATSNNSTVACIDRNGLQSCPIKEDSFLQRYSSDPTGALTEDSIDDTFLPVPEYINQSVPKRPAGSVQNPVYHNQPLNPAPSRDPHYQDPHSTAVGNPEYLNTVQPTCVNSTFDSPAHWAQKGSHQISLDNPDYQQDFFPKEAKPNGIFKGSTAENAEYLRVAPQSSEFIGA
# Sequence of Dickkopf-related protein 1 (Homo sapiens) (O94907 whole entry, looked up): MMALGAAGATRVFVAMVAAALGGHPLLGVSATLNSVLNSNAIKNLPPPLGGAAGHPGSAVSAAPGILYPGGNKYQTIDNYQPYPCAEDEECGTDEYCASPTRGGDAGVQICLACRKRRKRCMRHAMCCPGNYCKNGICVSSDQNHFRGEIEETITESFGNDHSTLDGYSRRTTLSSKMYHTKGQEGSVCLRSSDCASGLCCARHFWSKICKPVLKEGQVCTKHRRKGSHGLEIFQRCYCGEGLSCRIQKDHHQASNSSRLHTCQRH
# Sequence of Fibroblast growth factor 10 (Homo sapiens) (O15520 whole entry, looked up): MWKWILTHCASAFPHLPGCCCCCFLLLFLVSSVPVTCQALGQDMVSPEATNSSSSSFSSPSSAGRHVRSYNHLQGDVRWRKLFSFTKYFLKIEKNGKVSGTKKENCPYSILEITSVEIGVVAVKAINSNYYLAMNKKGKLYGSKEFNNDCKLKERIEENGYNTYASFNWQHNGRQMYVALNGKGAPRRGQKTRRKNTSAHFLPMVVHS
Structure (SMILES),composite z-score [1],composite z-score [2],composite z-score [3],z-score [4],composite z-score [5],composite z-score [6],composite z-score [7],composite z-score [8],composite z-score [9],composite z-score [10],composite z-score [11],z-score [12],composite z-score [13],composite z-score [14],composite z-score [15],composite z-score [16],composite z-score [17],composite z-score [18],composite z-score [19],composite z-score [20]
C=C(/C(=C/C[C@@H](OC(=O)c1ccncc1)c1ccccc1OCCO)c1cnc2ccccc2c1)C(C)C,0.25,0.0171,-0.21,-2.43 (inactive),1.55,1.29,1.23,1.61,0.413,1.77,1.4,-4.46,0.935,0.273,-0.531,0.0044,-0.195,0.0588,1.23,3.08
CCC[C@@H]1C[C@@]1(CCC)[C@@H](NC(=O)c1cccs1)c1ccc(Cl)cc1,-0.67,0.119,1.09,-1.15 (inactive),-0.341,-0.919,-2.21,-2.17,-1.76,0.948,-0.364,-2.05,-2.42,0.883,0.881,0.0529,0.29,1.39,-0.506,-0.0153
CC(C)(C)OC(=O)CC[C@@]1(C(=O)N2CCCCC2)N=C(c2ccc(OCCCO)cc2)O[C@@H]1c1ccccc1N=[N+]=[N-],1.13,0.977,0.964,-0.405 (inactive),1.19,1.3,0.32,1.1,-0.139,0.899,1.03,0.0393,0.503,1.07,0.398,0.0434,0.0638,1.92,1.27,0.451
CCCNC(=O)[C@@]1(Sc2ccc(C)cc2)CC(=O)N(Cc2ccccc2)[C@@H]1c1ccc(CO)cc1I,0.523,0.806,0.484,-0.494 (inactive),0.559,0.108,0.183,0.942,0.353,1.47,1.17,-2.64,-0.045,-0.296,0.143,-0.0758,-0.1,0.225,0.285,1.19
O=C1c2ccccc2C(=O)C2CC([C@H]3Oc4ccccc4S(=O)(=O)N4CCC[C@@H]34)=CCC12 (stereo not given in full),-0.41,-0.158,-0.119,-0.279 (inactive),0.0804,0.301,0.153,-0.26,0.187,0.771,-0.811,-1.34,0.0197,-0.488,0.184,-0.124,-0.0362,-0.273,0.123,0.0404
C[N+](C)(C)CCCC[C@@H]1NC(=O)[C@@H]2C[C@H](C(=O)O)[C@H](c3cccc(OCCO)c3)N2C1=O,1.53,-0.066,0.667,-0.11 (inactive),0.11,-0.144,-0.188,-0.492,0.503,0.146,0.17,-0.208,-0.8,-0.705,0.417,-0.276,-0.0681,-0.326,-0.0851,-1.03
CCCN1C(=O)[C@@]2(Cc3ccccc3)N=C(c3ccc(OCCCO)cc3)O[C@H]2c2ccccc21,1.61,0.0149,0.707,-0.872 (inactive),0.926,1.14,0.234,0.63,-0.234,1.14,1.36,-2.1,0.133,-0.141,-0.489,-0.101,0.195,0.0716,1.48,1.6
CCCC=C(CCC)[C@@H](NS(=O)(=O)c1ccccc1)c1ccc(C(F)(F)F)cc1,0.98,0.965,0.224,-3.31 (inactive),0.867,1.32,0.216,0.89,-0.0595,-0.0447,1.37,-2.28,0.0643,1.73,0.726,0.0495,0.432,-0.475,1.31,1.28
C=CCC(OC(C)=O)[C@@H]1[C@@H](N(Cc2ccc(-c3cccc(C(F)(F)F)c3)o2)C(=O)c2cccc3ccccc23)c2cc(OCCCO)ccc2N1C(=O)c1ccc(-c2ccccc2)cc1 (stereo not given in full),0.295,0.0007,-0.0042,-0.791 (inactive),0.192,-0.579,0.181,0.248,0.518,1.09,-0.535,0.182,0.0289,-0.638,0.219,-0.22,-0.138,-0.182,-0.465,0.143
CO[C@H]1O[C@H](CO)[C@@H](OC(=O)Nc2ccc(C(F)(F)F)cc2)[C@H](OC(=O)Nc2ccccc2)[C@H]1OC(=O)Nc1ccccc1,1.61,0.995,0.832,-0.624 (inactive),1.33,1.33,0.375,1.2,0.0148,0.0729,0.69,-3.84,0.513,1.99,0.168,0.133,0.342,1.18,0.825,2.69
CCOC(=O)C[C@H]1[C@H](OC(=O)Cc2ccc3c(c2)OCO3)[C@@H](NC(=O)c2ccccc2)c2cc(OCCCO)ccc2N1C(=O)c1ccccc1,-0.0111,-0.0126,-0.0843,-0.299 (inactive),0.603,0.505,0.437,0.371,0.276,0.524,0.487,-0.183,0.24,0.334,-0.469,-0.128,-0.221,-0.18,0.223,0.652

# From PubChem BioAssay
